# From PubChem BioAssay AID588742 (Southern Research Specialized Biocontainment Screening …, 2011)
# Screen size: about 1,800 compounds; about 410 (23%) were called active. The rule behind the calls is not given here. Only a sample is shown. Measured potencies and affinities stand elsewhere.
# Test: Vero cell cytotoxicity, cytotoxicity control for flavivirus capping enzyme inhibitors (AID 588742)
# Details: Vero cells viability, cytotoxicity counter-screen; series mostly up to 40 µM
row,Compound,outcome
1,Cc1[nH]n(-c2ncc(-c3ccccc3)s2)c(=O)c1C(c1ccc(Br)cc1)C(C#N)C#N (stereo not given),inactive
2,O=C(O)c1cc([N+](=O)[O-])c(Nc2cccc3ccccc23)c([N+](=O)[O-])c1,inactive
3,O=C1Nc2ccc(F)cc2C12Nc1ccccc1-c1nnc(SCc3ccccc3Cl)nc1O2 (stereo not given),inactive
4,CCc1ccc([C@@H]2CC=C(C(=O)O)[C@H](c3ccc(Cl)cc3)N2S(=O)(=O)c2ccc(C)cc2)cc1,inactive
5,O=C(O)[C@H](Cc1ccccc1)N1C(=O)c2c(Cl)c(Cl)c(Cl)c(Cl)c2C1=O,inactive
6,Cc1cc(C)c2nc(N3C(=O)C(O)=C(C(=O)c4ccco4)C3c3cccc(O)c3)sc2c1 (stereo not given),inactive
7,COc1ccc(CNC(=O)CCCC2=NS(=O)(=O)c3ccccc3N2)cc1,inactive
8,Cc1[nH]n(-c2ccccc2)c(=O)c1C(c1ccccc1[N+](=O)[O-])C(C#N)C#N (stereo not given),inactive
9,O=C1CCC/C1=C/Nc1ccc2c(c1)OCO2,inactive
10,N#Cc1c2c(c(-c3ccco3)[nH]c1=O)CCCC2,inactive
11,Cn1c(=O)c([N+](=O)[O-])c(Oc2ccccc2)c2ccccc21,inactive
12,O=Nc1c(O)ccc2cc(S(=O)(=O)O)ccc12,inactive
13,COC(=O)c1cc(C(=O)OC)cc(N2C(=O)CC(NNC(=O)c3ccccc3Cl)C2=O)c1 (stereo not given),inactive
14,O=C(O)/C=C/C(=O)Nc1ccc(C2(c3ccc(NC(=O)/C=C/C(=O)O)cc3)c3ccccc3-c3ccccc32)cc1,inactive
15,CCCn1nc(NS(=O)(=O)c2cccc3nonc23)c2cc3cccc(C)c3nc21,inactive
16,Cc1ccc(/C=C2\SC(=S)N(NS(=O)(=O)c3ccc(C)cc3)C2=O)cc1,inactive
17,Cc1ccc(-c2nnc(Nc3ccc(CC(N)=O)cc3)c3ccccc23)cc1S(N)(=O)=O,inactive
18,Cc1nc(Nc2ccc(C(=O)O)cc2)nc(Nc2ccc(C(=O)O)cc2)c1[N+](=O)[O-],inactive
19,CC1=CC(=O)C(Sc2ccc(C)cc2)=CC1=O,inactive
20,O=C(CCN1C(=O)/C(=C/c2ccc3c(c2)OCO3)SC1=S)Nc1cccc(C(=O)O)c1,inactive
21,COc1ccc2nc(N3CCC(O)CC3)c(C#N)cc2c1,inactive
22,CCOC(=O)c1c(=O)n(O)c2ccc(C)cc2[n+]1[O-],inactive
23,Cc1ccc(-c2ccc(/C=C3\C(=O)ON=C3c3ccccc3)o2)c([N+](=O)[O-])c1,inactive
24,COc1ccc(/C=C2\C(=O)ON=C2c2ccccc2)cc1OC,inactive

row,Compound,outcome
1,COc1cccc(/C=C2/C(=O)NN(c3ccc(C)c(C)c3)C2=O)c1,inactive
2,CCOc1cc(/C=N/N=C2/NC(=O)C(CC(=O)O)S2)ccc1OCc1ccc(Cl)cc1 (stereo not given),inactive
3,Cn1cc([N+](=O)[O-])c(C(=O)N(Cc2ccccc2)Cc2ccccc2)n1,inactive
4,COc1ccc(Br)cc1/C=C/C(=O)NC(=S)Nc1ccc(Cl)c(C(=O)O)c1,inactive
5,CNc1ccc(Br)cc(C(=O)/C=C/c2cccc(OC)c2OC)c1=O,inactive
6,CC1(C)CC(=O)C(C(C2=C(O)CC(C)(C)CC2=O)c2ccc(O)c([N+](=O)[O-])c2)=C(O)C1,inactive
7,O=C(O)/C(=C\c1c(C(=O)O)[nH]c2cc(Cl)cc(Cl)c12)c1ccccc1,inactive
8,Oc1c(Br)cc(/C=N/n2c(-c3ccccc3)n[nH]c2=S)cc1Br,inactive
9,CCOCCCNC(=O)CC1Oc2ccc(C)cc2NC1=O (stereo not given),inactive
10,Cc1ccc(CC(CC(=O)Nc2cccc(C(F)(F)F)c2)C(=O)O)cc1 (stereo not given),inactive
11,O=C1CCCC/C1=C/Nc1ccc2c(c1)OCO2,inactive
12,CC(=O)Oc1ccc(/C=C2/C(=O)N(c3ccccc3)N=C2C)cc1,inactive
13,COC(=O)CC1=NN(c2ccccc2)C(=O)/C1=C\c1ccc(OC)cc1,inactive
14,Cc1ccc(C2C(C#N)=C(N)Oc3nc(-c4ccccc4)[nH]c32)o1 (stereo not given),inactive
15,O=C1C(Cl)=C(NCCc2ccccc2)C(=O)c2ccccc21,inactive
16,COc1cccc(/C=C2\SC(=S)N(C(C(=O)O)c3ccccc3)C2=O)c1OC (stereo not given),inactive
17,COc1cc2c3c(c1)-c1c(sn(-c4cc(OC)ccc4OC)c1=S)C(C)(C)N3C(=O)C2=O,inactive
18,C#CCOc1c(Br)cc(/C=C2/C(=O)ON=C2C)cc1OCC,inactive
19,CCc1ccc(N(C(=O)c2csnn2)C(C(=O)NC(C)(C)CC)c2cccnc2)cc1 (stereo not given),inactive
20,O=C1OC(c2ccccc2)/C(=C(/O)c2ccc(Cl)cc2)C1=O (stereo not given),inactive
21,CC(C)c1noc2ncc(C(=O)c3cc(Cl)cc(Cl)c3O)cc12,inactive
22,CCCCn1c(=O)nc2n(-c3ccccc3)c3ccccc3cc-2c1=O,inactive
23,O=C1c2ccccc2C(=O)c2c(/C=C/N3CCCCC3)ccnc21,inactive
24,O=S(=O)(Nc1c(O)ccc2ccccc12)c1ccccc1,inactive

row,Compound,outcome
1,O=c1ccc2c(-c3ccccc3S(=O)(=O)O)c3ccc(O)c(O)c3oc-2c1O,inactive
2,Cc1ccc(S(=O)(=O)NN2C(=O)/C(=C/c3ccc(C(=O)O)cc3)SC2=S)cc1,inactive
3,N#CC1=C(N)N(c2ccccc2)C2=C(C(=O)CCC2)C1c1ccsc1 (stereo not given),inactive
4,C=CCn1c(SCC(=O)c2ccccc2)nnc1-c1ccc2c(c1)OCO2,inactive
5,N#C/C(=C\c1cccs1)C(=O)c1ccccc1,inactive
6,CC(=O)OCC1=C(C(=O)O)N2C(=O)C(NC(=O)CCn3nc(C(F)(F)F)c(Br)c3C3CC3)C2SC1 (stereo not given),inactive
7,COc1ccc(N2CCN(C(=O)CCC(=O)N3Cc4ccccc4Oc4ncccc43)CC2)cc1,inactive
8,CN1C(C(=O)NCc2cccs2)=CC(c2ccc(F)cc2)=NS1(=O)=O,inactive
9,O=C(O)C(c1ccccc1)N1C(=O)/C(=C/c2cccs2)SC1=S (stereo not given),inactive
10,Nc1ccc(S(=O)(=O)Nc2nccs2)cc1N=Nc1ccccc1[N+](=O)[O-],inactive
11,CCOC(=O)c1cc(-c2ccco2)nc2c1c(C)nn2CCC#N,inactive
12,COc1cc(C(C2C(=O)CC(C)(C)CC2=O)C2C(=O)CC(C)(C)CC2=O)ccc1O,inactive
13,COc1cccc(/C=C2\SC(=S)N(NS(=O)(=O)c3ccccc3)C2=O)c1OC,inactive
14,O=C1NC(=S)N/C1=C/C=C/c1ccccc1,inactive
15,CN(C)c1ccc(C=Nc2ccc(N(C)C)cc2)cc1,inactive
16,CCCC(C(=O)O)N1C(=O)/C(=C2\C(=O)N(C)c3ccccc32)SC1=S (stereo not given),inactive
17,CCN1/C(=C2\C(=O)N(C)C(=S)N2C)C=Cc2cc(OC)ccc21,inactive
18,O=C(O)CN1C(=O)/C(=C\c2cccc(OCc3ccc(Cl)cc3Cl)c2)SC1=S,inactive
19,O=C(CNC(=O)N1CC(=O)Nc2ccccc21)Nc1cccc(F)c1,inactive
20,O=C(O)c1[nH]c2ccccc2c1C(c1ccccc1)c1c(C(=O)O)[nH]c2ccccc12,inactive
21,O=C(O)c1ccc(NS(=O)(=O)c2ccc3c(c2)C(=O)c2cc(S(=O)(=O)Nc4ccc(C(=O)O)cc4)ccc2-3)cc1,inactive
22,Cc1ccc(/C=C2\S/C(=N/S(=O)(=O)c3cccs3)NC2=O)cc1,inactive
23,Cc1ccc(S(=O)(=O)/N=C2\C=C(NS(=O)(=O)c3ccc(C)cc3)C(=O)c3ccccc32)cc1,inactive
24,O=C(O)c1ccc(NC2=C/C(=N/S(=O)(=O)c3cccs3)c3ccccc3C2=O)cc1,inactive

row,Compound,outcome
1,CC(C)(C)c1ccc(S(=O)(=O)/N=C2\C=C(NS(=O)(=O)c3ccccc3)C(=O)c3ccccc32)cc1,inactive
2,O=C(O)c1ccc(Nc2nc3ccccc3nc2NS(=O)(=O)c2ccc(F)cc2)cc1,inactive
3,Cc1ccc(N2C(N)=C(C#N)C(c3cccnc3)C3=C2CCCC3=O)cc1 (stereo not given),inactive
4,C=CCOc1cccc(C2C(C(=O)c3cc4ccccc4o3)=C(O)C(=O)N2c2cc(C)on2)c1 (stereo not given),inactive
5,CCOc1ccc(NS(=O)(=O)c2ccc(Cl)c(N=Nc3c(O)[nH]c(=S)[nH]c3=O)c2)cc1Br,inactive
6,C/C(=N\Nc1cccc(C(=O)O)c1)c1ccc2c(c1)Nc1ccccc1S2,inactive
7,CC(N=Cc1cccc(O)c1O)c1ccccc1 (stereo not given),inactive
8,CSc1ccc(C(c2c(C(=O)O)[nH]c3ccccc23)c2c(C(=O)O)[nH]c3ccccc23)cc1,inactive
9,CN(C(=S)Nc1ccc(SC(F)F)cc1)c1ccc(O)cc1,inactive
10,CC(C)c1nc(SCC(=O)N2CCCC2)c2ccccc2n1,inactive
11,CC(=O)OCC1=C(C(=O)O)N2C(=O)C(NC(=O)c3ccc(COc4c(C)cccc4Cl)o3)C2SC1 (stereo not given),inactive
12,Cc1ccc([C@@H]2CC=C(C(=O)O)[C@H](c3ccc(Br)cc3)N2S(=O)(=O)c2ccc(C)cc2)cc1,inactive
13,CC1=C/C(=C(/c2cc(C)c(O)c(Br)c2)c2ccccc2S(=O)(=O)O)C=C(Br)C1=O,inactive
14,COc1cc(/C=C2\SC(=S)N(C(C(=O)O)c3ccccc3)C2=O)cc(OC)c1OC (stereo not given),inactive
15,C[N+](C)(CCOc1ccccc1)Cc1ccccc1 (tested in a mixture with another compound),inactive
16,O=C(CSc1nc2scc(-c3ccco3)c2c(=O)n1-c1ccccc1)NCC1CCCO1 (stereo not given),inactive
17,CC(C)(C)C1CCc2c(sc(NC(=O)C3CC=CCC3C(=O)O)c2C#N)C1 (stereo not given),inactive
18,O=C(NC(NC(=S)Nc1ccccc1C(=O)O)C(Cl)(Cl)Cl)c1ccccc1 (stereo not given),inactive
19,C=CCOc1ccc(C(c2c(C(=O)O)[nH]c3ccccc23)c2c(C(=O)O)[nH]c3ccccc23)cc1,inactive
20,COc1cccc(C=Nc2cc(C(C)C)c(O)cc2C)c1O,inactive
21,O=C(O)COc1ccccc1/C=N/NC(=O)c1cc(-c2ccc(Cl)cc2)nc2ccccc12,inactive
22,Cc1c(Cl)cccc1NS(=O)(=O)c1ccc2c(c1)C1C=CCC1C(c1ccc(C(=O)O)cc1)N2 (stereo not given),inactive
23,CCOc1ccc(N(C)C(=O)CCc2nnc3ccc(N4CCCC4)nn23)cc1,inactive
